# Experimental data from PubChem BioAssay (NCI).
# Compounds without any hit were thinned out: in the full panel of roughly 83,000, 20% have a hit.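 Cell lines were cultured in 96-well plates, exposed to a single compound concentration, and assessed for percent growth 48 hours later.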 A number with no mark means an inactive call. Active and inactive are the calls of the source. Rule for the calls: active = growth percent below 10; inactive = the rest.
# Legend:
# Assay in all cases: NCI-60 one-dose screen, 48 h (100 = growth as untreated, 0 = no growth, -100 = all killed)
# Details in all cases: 10 µM unless noted
# RPMI-8226 leukemia = test system: RPMI-8226 leukemia
# OVCAR-8 ovarian = test system: OVCAR-8 ovarian
# OVCAR-5 ovarian = test system: OVCAR-5 ovarian
# OVCAR-4 ovarian = test system: OVCAR-4 ovarian
# SK-OV-3 ovarian = test system: SK-OV-3 ovarian
# IGROV1 ovarian = test system: IGROV1 ovarian
# OVCAR-3 ovarian = test system: OVCAR-3 ovarian
# HS 578T breast = test system: HS 578T breast
# NCI/ADR-RES ovarian = test system: NCI/ADR-RES ovarian
# T-47D breast = test system: T-47D breast
# BT-549 breast = test system: BT-549 breast
# MDA-MB-435 melanoma = test system: MDA-MB-435 melanoma
# SW-620 colon = test system: SW-620 colon
# MCF7 breast = test system: MCF7 breast
# HCT-116 colon = test system: HCT-116 colon
# HCC-2998 colon = test system: HCC-2998 colon
# KM12 colon = test system: KM12 colon
SMILES,growth (RPMI-8226 leukemia),growth (OVCAR-8 ovarian),growth (OVCAR-5 ovarian),growth (OVCAR-4 ovarian),growth (SK-OV-3 ovarian),growth (IGROV1 ovarian),growth (OVCAR-3 ovarian),growth (HS 578T breast),growth (NCI/ADR-RES ovarian),growth (T-47D breast),growth (BT-549 breast),growth (MDA-MB-435 melanoma),growth (SW-620 colon),growth (MCF7 breast),growth (HCT-116 colon),growth (HCC-2998 colon),growth (KM12 colon)
CC/C=C\C/C=C\C[C@H](O)C/C=C1/C(=O)C=C[C@H]1C/C=C\CCC(=O)OC,3.22% [8.25 µM] (active),15.3% [8.25 µM],71.1% [8.25 µM],43.3% [8.25 µM],85.6% [8.25 µM],37.3% [8.25 µM],4.28% [8.25 µM] (active),69.1% [8.25 µM],39.8% [8.25 µM],16.7% [8.25 µM],14.6% [8.25 µM],-14.1% [8.25 µM] (active),6.55% [8.25 µM] (active),28.1% [8.25 µM],-41.6% [8.25 µM] (active),61.2% [8.25 µM],3.51% [8.25 µM] (active)
COc1ccc(/C=C/C(=O)c2ccc(NC(=O)CN3CCN(c4cc5c(cc4F)c(=O)c(C(=O)O)cn5C4CC4)CC3)cc2)cc1,92.6%,99%,105%,101%,114%,115%,118%,94.8%,107%,98.7%,92.6%,98.6%,113%,91.9%,25.1%,100%,106%
O=C(CN1CCN(c2cc3c(cc2F)c(=O)c(C(=O)O)cn3C2CC2)CC1)Nc1ccc(C(=O)/C=C/c2ccc(Cl)cc2)cc1,90.2%,98%,115%,95.4%,110%,121%,128%,108%,111%,106%,91.1%,101%,111%,91.7%,41.3%,103%,120%
Cc1ccc(OCCn2c(C)nn(-c3ccc(Cl)cc3)c2=O)cc1,97.1%,109%,113%,98.9%,113%,112%,124%,89.6%,103%,104%,99.8%,105%,106%,98.8%,95.5%,,117%
COc1cc2c(cc1OC)C1(C)N(CC2)C(=O)OC1(C)C (centres undefined),105%,98.4%,107%,99.5%,107%,109%,114%,98.1%,105%,98.4%,115%,113%,103%,91.3%,104%,102%,112%
Cc1ccc(Cn2c(-c3nonc3N)nc3ccccc32)cc1,91%,88.3%,81.2%,87.1%,80.4%,67.2%,71.8%,72.9%,49.2%,74.6%,68.3%,-30.8% (active),28.4%,55.5%,58.2%,75.1%,31.6%
CCNc1nc(N2CC(=O)Nc3cc(OC)ccc32)c2ccccc2n1,27.3%,18.1%,20%,20.4%,27.4%,14.3%,-16.8% (active),7.61% (active),0.157% (active),11.6%,-22.2% (active),-25.8% (active),21.5%,3.09% (active),-14.1% (active),-20.8% (active),4.88% (active)
O=c1[nH]c(-c2cn(-c3ccc(Cl)cc3)nn2)nc2ccccc12,83.5%,48.5%,102%,36%,38.9%,74.1%,85.4%,37%,63.9%,54.4%,79.6%,77.2%,94.4%,99.8%,52%,90%,84.7%
Cc1cc2c(C(C)C)c(O)c(O)c(C=NCCCCC(=O)O)c2c(O)c1-c1c(C)cc2c(C(C)C)c(O)c(O)c(C=NCCCCC(=O)O)c2c1O,28.8%,46.1%,70.9%,44.2%,63.9%,41.7%,45.4%,30.9%,74.2%,53.9%,41.6%,61%,37.1%,32.8%,33%,,25.6%
O=S=Nc1ccc([N+](=O)[O-])cc1,102%,104%,87.2%,101%,103%,103%,98.3%,95%,99.4%,76.2%,91.8%,95.5%,93.4%,95.7%,94%,93.5%,81.6%
Cc1cc2c(C(C)C)c(O)c(O)c(C=NCCCCCCC(=O)O)c2c(O)c1-c1c(C)cc2c(C(C)C)c(O)c(O)c(C=NCCCCCCC(=O)O)c2c1O,10.1%,30.6%,55.9%,28.2%,63.7%,28.6%,25.8%,22.2%,67.6%,26.9%,37.8%,27.2%,27.2%,11.7%,17.6%,33.5%,15.7%
O=C1CCCCN1CCCCC#Cc1ccccc1C#Cc1ccc([N+](=O)[O-])cc1,2.47% (active),55.4%,60%,60.2%,71.1%,-36.7% (active),56.3%,69.4%,43.4%,49.4%,65.9%,45.5%,27.3%,49.6%,23.1%,,27.2%
CC(=O)c1cc(C(=O)c2ccc3c(c2)Sc2ccccc2N3)c2cc(C)ccn12,12.3%,4.39% (active),41.2%,38.1%,16.6%,27.8%,-14.3% (active),14.5%,12.1%,61.7%,-13.9% (active),-19.7% (active),22.4%,10.8%,-23.6% (active),23.2%,5.18% (active)
O=C(Nc1cc(C(F)(F)F)cc(C(F)(F)F)c1)Nc1ccc(OCc2nnc(-c3ccc(Cl)cc3)o2)c(F)c1,3.52% (active),10.6%,-5.15% (active),24%,5.55% (active),32.7%,16%,28.1%,4.95% (active),13.2%,22.8%,9.18% (active),22.8%,6.03% (active),7.81% (active),20.3%,13.7%
Cn1cc(C=O)c2ccccc21,98.4%,95.2%,101%,101%,101%,88.6%,106%,107%,100%,102%,106%,106%,95.1%,99.3%,102%,100%,102%
N=C(N)c1ccc(-c2ccc(-c3ccc(Cl)cc3)o2)nc1,-62.4% (active),-43.4% (active),-83.8% (active),-73.6% (active),-96.7% (active),-60.6% (active),-98.3% (active),-57.2% (active),-69.7% (active),-75.4% (active),-88% (active),-84.5% (active),-93.4% (active),-81.4% (active),-84.4% (active),-71.9% (active),-93.4% (active)
